Screens deposited in PubChem BioAssay by several laboratories.
Only some compounds are listed: those with a hit (about 4.3% of all), similar ones and a draw of the others.
PfHsp40 yeast = rescue of PfHsp40-mediated yeast toxicity; growth rescue, % at 12.5 µM; S. cerevisiae expressing PfHsp40, growth rescue, ATP luminescence; AID 504582; 340,000 compounds, 0.68% hits; in the data active = growth rescue above about 28%, passing the limit was not always enough; inconclusive = no clear call, values can overlap the other calls;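 note: yeast W303a lacking pdr1 and pdr3 grown in galactose medium; growth measured after three days at 30 °C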
Anthrax LF prot = blocks Bacillus anthracis lethal factor protease | multiplex microsphere protease cleavage assay, LF | inhibition, % at 10 µM | 360,000 compounds, 0.12% hits
Bead autofluor = counter-screen for toxin protease inhibitors: compound fluorescence; compound autofluorescence counterscreen, microsphere flow cytometry; active compounds read high; fluorescence intensity (concentration not given with the values); 360,000 compounds, 3.1% hits; AID 624483; in the data active = fluorescence intensity above about 16000; inconclusive = no clear call, values can overlap the other calls
BoNT F protease = blocks Botulinum neurotoxin F light chain protease; inhibition, % at 10 µM; 360,000 compounds, 0.22% hits; Multiplex microsphere protease cleavage assay, flow cytometry; in the data active = inhibition above about 35%, passing the limit was not always enough; inconclusive = no clear call, values can overlap the other calls
MazF activator = activators of E. coli MazEF toxin-antitoxin RNase. P0AE70. FAM/BHQ RNA-DNA oligo cleavage fluorescence, 5 h. activation, % at 20 µM. 350,000 compounds, 0.32% hits; in the data active = activation above about 50%
Target sequence (P0AE70 whole entry, looked up): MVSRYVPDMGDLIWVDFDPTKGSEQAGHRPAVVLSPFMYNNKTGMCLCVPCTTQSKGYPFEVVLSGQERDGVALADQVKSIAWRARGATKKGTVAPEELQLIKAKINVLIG
BoNT-A LC inh2 = inhibitors of Botulinum neurotoxin A light chain protease | multiplex microsphere protease substrate cleavage, flow cytometry | 360,000 compounds, 0.17% hits | inhibition, % at 10 µM
Large screens that a line does not name were inactive. Cut-off read from the data, not from the text of the source, unless noted: active = inhibition above about 30%; inconclusive = no clear call, values can overlap the other calls; inactive = below that.

COc1cc([C@@H]2C[C@H]3CN(c4ccccc4)C(=O)[C@]34CCCN24)cc(OC)c1OC	none
CC(=O)c1cccc(S(=O)(=O)N2CCCC(c3nc4c(nnn4Cc4cccc(Cl)c4)c(=O)[nH]3)C2)c1 (stereo unspecified)	none
CCCSc1nnc(CSc2nc3ccccc3s2)n1-c1ccccc1	Bead autofluor 17205
O=C(c1cc(COc2c(F)cccc2F)on1)N1CC[C@@H]2CCCC[C@H]2C1	none (no result: PfHsp40 yeast)
Cc1ccc(F)cc1CNC(=O)C1CCC(=O)N(C2CC2)C1 (stereo unspecified)	none
FC(F)(F)c1cnc(N2CCN(C(=S)NCc3ccccc3)CC2)c(Cl)c1	PfHsp40 yeast 77.1
Cc1ccsc1C=Nc1ccc(O)cc1	Bead autofluor 16460
N/C(=N\OC(=O)c1ccc(Br)cc1)c1cccc([N+](=O)[O-])c1	BoNT F protease inconclusive
COc1ccc(-n2c(SCCNCCO)nc3sc4c(c3c2=O)CCCC4)cc1	none
CCOC(=O)CC(=O)CSc1nc2c(c(C)c1C#N)CCC2	PfHsp40 yeast 31
Nc1ccc(OCCCc2c(N)nc(N)nc2N)cc1	PfHsp40 yeast 48
O=C(Nc1cccnc1)c1ccccc1-c1nc(-c2ccccc2F)no1	Bead autofluor 21936
COc1cccc(CC(=O)NNC(=O)CN(C)S(=O)(=O)c2ccc(C)cc2)c1	none
CC(C)=CCc1c(O)ccc(C(=O)Cc2ccccc2)c1O	PfHsp40 yeast 611.1
CC(=O)c1c(C)[nH]c(C(=O)CSc2nnc(-c3cccs3)n2Cc2ccccc2)c1C	none
Cc1ccn2c(NCc3ccc4c(c3)OCO4)c(-c3ccc(O)cc3)nc2c1	Bead autofluor 17253
CCCCOc1ccc(N2C(=O)CC(NCc3ccncc3)C2=O)cc1 (stereo unspecified)	none
O=c1[nH]c(O)c(/C=C2\C=Nc3ccc(OCc4ccccc4)cc32)c(=O)[nH]1	BoNT F protease inconclusive, MazF activator 847
CCCSc1cc(=O)n(-c2ccccc2)nc1C(=O)O	none
Cc1ccc([N+](=O)[O-])cc1NC(=O)CCCOc1ccccc1	Bead autofluor 16846
CCc1ccc2nc(N3C(=O)C(O)=C(C(=O)c4ccco4)C3c3cccs3)sc2c1 (stereo unspecified)	MazF activator 79
COc1ccccc1Oc1ccc(N2CC(C(=O)OCC(=O)c3ccccc3)CC2=O)cc1 (stereo unspecified)	none
c1ccc2c(NC3CCCC3)nnc(NC3CCCC3)c2c1	none
CC1=C(C(=O)Nc2ccc(Cl)cc2)C(c2cccs2)n2nnnc2N1 (stereo unspecified)	Bead autofluor 23559, BoNT-A LC inh2 inconclusive
CCCNC(=O)C[C@H]1C[C@H]2c3cc(NC(=O)Nc4ccc(F)cc4)ccc3O[C@H]2[C@@H](CO)O1	none (no result: PfHsp40 yeast)
Cc1snc(S(=O)(=O)Cc2c(Cl)cccc2Cl)c1C#N	Bead autofluor 25224
COC(=O)c1ccc2c(=O)n(CCO)c(=S)[nH]c2c1	none
Oc1cccc(/C=N/NC(=S)Nc2cccnc2)c1O	none
COc1cccc2cc(C(=O)NCc3ccccc3Cl)c(=O)oc12	none
O=c1cc(O)cc2n1CCC2	none (no result: PfHsp40 yeast, MazF activator)
CC1=CC(=O)C(C(C)C)=CC1=NC(=O)c1ccc(C)cc1	none
Cc1cc(C)n(CC(=O)n2nc(C)cc2C)n1	none
CCn1c(CSc2nc3ccccc3s2)n[nH]c1=S	Bead autofluor 20748
C=CCSc1nnc(-c2c[nH]c3ccccc23)n1CCOC	Bead autofluor 22750
COc1ccc(OCC(=O)Nc2ccc(N3CCN(C(=O)c4ccccc4)CC3)c(Cl)c2)cc1	PfHsp40 yeast 39
Cc1ccc2nc(SCC(=O)Nc3ccccc3N3CCOCC3)c(C#N)cc2c1	none
CCOC(=O)C1C(=O)CC(C)(O)C(C(=O)OCC)C1c1ccccc1OC (stereo unspecified)	Bead autofluor 21006
N#C/C(=C/c1ccc(-c2ccccc2)o1)c1nc(-c2cccs2)cs1	Anthrax LF prot 34, BoNT-A LC inh2 48
CCCCCc1ccc(-c2cn(Cc3ccc(C(=O)c4ccccc4)cc3)nn2)cc1	none
Cc1cccc(NC(=O)c2ccc(-n3cccn3)c([N+](=O)[O-])c2)c1	none
Cc1ccc(C2C(C(=O)c3ccco3)=C(O)C(=O)N2c2nnc(C)s2)cc1 (stereo unspecified)	none
O/N=C/c1ccccc1OCc1ccc(Cl)cc1	PfHsp40 yeast 237
O=C(CSc1nnc(-c2ccc(Br)cc2)o1)Nc1cccc2ccccc12	Bead autofluor 23146
Cc1ccccc1-n1c(SCC(=O)N2CCN(c3ccccc3)CC2)nnc1-c1ccncc1	Bead autofluor 21220
Cc1oc2c(c1C(=O)c1ccccc1)C(=O)C(=O)c1ccccc1-2	PfHsp40 yeast 97.3
Cc1nn(-c2ccccc2)c(C)c1C1C(C#N)=C(N)Oc2n[nH]c(C)c21 (stereo unspecified)	BoNT F protease 35.8
Cc1ccccc1-n1c(SCC(=O)N2CCOCC2)nc(O)cc1=O	Bead autofluor 21580, BoNT-A LC inh2 inconclusive
CCN(c1cccc(C)c1)S(=O)(=O)c1cc2[nH]c(=O)c(=O)[nH]c2cc1C	none (no result: PfHsp40 yeast, MazF activator)
O=C(OCc1ccccc1)N1CCc2ccccc21	none
COc1ccc(OC)c(C2C(C#N)=C(N)Oc3c2c(C)nn3-c2cccc(Cl)c2)c1 (stereo unspecified)	Bead autofluor 20225, BoNT-A LC inh2 inconclusive
FC(F)(F)c1cc(Sc2ccccc2)nc(-c2ccccn2)n1	Bead autofluor 16298
Cc1ccc(C)c2[nH]c(=O)c(CN(CC3CCCO3)C(=O)NC3CCCCC3)cc12 (stereo unspecified)	Bead autofluor 19956, BoNT-A LC inh2 inconclusive
O=C(c1ccccc1)c1ccc(Cn2cc(-c3ccccc3)nn2)cc1	PfHsp40 yeast 723
CCCOc1ccc(-c2nnn(CC(=O)N3CCCCC3)n2)cc1	none
O=[N+]([O-])c1cc(C(F)(F)F)ccc1NCCc1c[nH]c2ccc(O)cc12	PfHsp40 yeast 484.1
Cc1csc(/C(=N/OC(=O)c2ccco2)C(N)=O)n1	none
CCC(C)C(NC(=O)CCCNC(=O)CCC(=O)OC1O[C@H]2OC3(C)CC[C@H]4[C@H](C)CCC(C1C)C24OO3)C(=O)O (stereo partly specified)	BoNT F protease inconclusive (no result: MazF activator)
Cc1ccc(-c2cccc(CN3CCN(C4CCN(C(C)C)CC4)C(CCO)C3)c2)o1 (stereo unspecified)	none
CCCNC(=O)C1(C)CCCN(C(=O)c2c(C)noc2C)C1 (stereo unspecified)	none (no result: PfHsp40 yeast, MazF activator)
COC(=O)NC(C)N1C(=O)C2C3C=CC(C3)C2C1=O (stereo unspecified)	none
Cc1ccc(OCC(=O)Nc2nc(-c3ccccn3)cs2)c(C)c1	PfHsp40 yeast 54 (no result: Anthrax LF prot, Bead autofluor, BoNT F protease, BoNT-A LC inh2)
O=C(O)c1ccc(-c2ccc(OS(=O)(=O)c3ccccc3F)cc2)cc1	none
COc1ccc(N2C(=O)C3CCCCC3C2=O)cc1NC(=O)c1ccccc1 (stereo unspecified)	none
O=C(C[C@H]1C/C=C\CC[C@@H](Cc2ccc(F)cc2)C(=O)O[C@H](c2ccccc2)CNC1=O)N[C@H](CO)Cc1ccccc1	none
O=C(c1ccco1)N(Cc1ccccc1)Cc1ccccn1	none
CCC(C)NC(=O)CCC(=O)OC1O[C@H]2OC3(C)CC[C@H]4[C@H](C)CCC(C1C)C24OO3 (stereo partly specified)	PfHsp40 yeast 101
O=C(c1cc2ccccc2cc1O)N1CCN(c2ccc([N+](=O)[O-])cc2)CC1	none
